Assay [1] in a line: Cytotoxicity counterscreen for inhibitors of SARS-CoV-2 cell entry (AID 1645845). Further: nearly all actives have a fitted effect of over 50% in size. Conditions: cell viability (SARS-CoV-2 entry assay cells); series mostly up to 57.1 µM. A digest of the protocol: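 After a 15 min room-temperature ATPLite 1step step, luminescence reflected ATP remaining in HEK293-ACE2 cells exposed to compound for 1 h plus 48 h at 37 C, with percent activity set by cell and no-cell controls.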
On the technique in general: A counterscreen serves to expose hits that act by an unwanted route or on another target.

Assay [2] in a line: Primary qHTS to identify inhibitors of SARS-CoV-2 cell entry (AID 1645846). Further: nearly all actives have a fitted effect of over 45% in size. Further: potency means the concentration at half of the fitted maximal effect. Conditions: SARS-CoV-2 pseudovirus cell entry assay, luminescence; activity change, negative = inhibition: at 57.1 µM (top of the series) unless noted; series mostly up to 57.1 µM. A digest of the protocol: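 Using luciferase-reporting pseudoviruses carrying Wuhan-Hu-1 spike, the screen tracks entry into stably ACE2-expressing cells over 48 hr. Activity is expressed relative to spike particles versus particles lacking any fusion protein.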
On the technique in general: qHTS replaces the single test concentration by a dilution series.

Structures are written as SMILES. Inconclusive results are not listed. The source made the active and inactive calls. The call rests on the fitted dose curve.

As for `Cc1cc2cc3c(C)cc(=O)oc3c(C)c2o1`, the Potency result in assay [1] and in assay [2] was “inactive” throughout.
As for `CCN(CC)CC#CCOC(=O)C(O)(c1ccccc1)C1CCCCC1` (stereo not given), the Potency entry in assay [1] is “inactive”. Further, in assay [2], the activity change, negative = inhibition is -28.2%.
Taken in the same sequence, the figures for `Cc1ccc(Cl)c(Nc2ccccc2C(=O)O)c1Cl` were “inactive” and -1.76%.
In the same order, the values of `Cc1cc(O)c2c(O)c3c(O)cccc3cc2c1` are “inactive” and -3.92%.
Taken in the same sequence, the figures for `CC(=O)NC[C@H]1CN(c2ccc(N3CCOCC3)c(F)c2)C(=O)O1` were “inactive” and -4.07%.
As for `O=c1[nH]c(=O)n([C@H]2O[C@H](CO)[C@@H](O)[C@@H]2O)cc1/C=C\Br`, the Potency result in assay [1] and in assay [2] was “inactive” throughout.
As to `S=P(N1CC1)(N1CC1)N1CC1`, in assay [1], the Potency entry is “inactive”. Further, the activity change, negative = inhibition in assay [2] came to 4.21%.
With `CCN(Cc1ccncc1)C(=O)C(CO)c1ccccc1` (stereo not given), the Potency result in assay [1] and in assay [2] was “inactive” throughout.
Turning to `Nc1nc(N)nc(-c2cc(Cl)ccc2Cl)n1`, the Potency result in assay [1] and in assay [2] was “inactive” in each case.
Take `CO/N=C(/C(=O)N[C@@H]1C(=O)N2C(C(=O)OCOC(=O)C(C)(C)C)=C(C)CS[C@H]12)c1csc(N)n1`: in assay [1], the Potency result was “inactive”. The activity change, negative = inhibition in assay [2] is -24.9%.
Consider `CC(=O)[C@H]1CC[C@H]2[C@@H]3C[C@H](C)C4=CC(=O)CC[C@]4(C)[C@H]3[C@@H](O)C[C@]12C`, for which the Potency entry in assay [1] and in assay [2] was “inactive” in each case.
Take `CC(C)=CCC1C(=O)N(c2ccccc2)N(c2ccccc2)C1=O`: in assay [1], the Potency result is “inactive”. Also, the activity change, negative = inhibition in assay [2] was -3.84%.
Regarding `CCOC(=O)c1ccc(N)cc1`, the Potency entry in assay [1] and in assay [2] was “inactive” each time.
For the compound `C/C(=N\O)[C@@H](C)NCC(C)(C)CN[C@H](C)/C(C)=N/O`, the Potency entry in assay [1] and in assay [2] was “inactive” throughout.
On to `COc1c(N2C[C@@H]3CCCN[C@@H]3C2)c(F)cc2c(=O)c(C(=O)O)cn(C3CC3)c12`, for which the Potency result in assay [1] is “inactive”. Moreover, the activity change, negative = inhibition in assay [2] was -24.8%.
Regarding `Clc1cccc(C(c2ccc3nc[nH]c3c2)n2ccnc2)c1` (stereo not given), the Potency entry in assay [1] and in assay [2] was “inactive” in each case.
`CCN[C@H]1CN(CCCOC)S(=O)(=O)c2sc(S(N)(=O)=O)cc21`: the Potency entry in assay [1] was “inactive”. Also, the activity change, negative = inhibition in assay [2] was -6.75%.
Turning to `CCc1cccc(CC)c1NC(=O)CN(CC(=O)O)CC(=O)O`, the Potency result in assay [1] and in assay [2] was “inactive” throughout.
Regarding `Nc1nc(Cl)nc2c1ncn2[C@@H]1O[C@H](CO)[C@@H](O)[C@@H]1F`, in assay [1], the Potency result was “inactive”. The Potency in assay [2] is 22.4 µM (active).
On to `CCCCCCCCCCCCOCCO`, for which the Potency entry in assay [1] is “inactive”. Moreover, the activity change, negative = inhibition in assay [2] is -19.3%.
On to `CC(=O)OCC(=O)[C@@]1(OC(C)=O)[C@@H](C)C[C@H]2[C@@H]3C[C@H](F)C4=CC(=O)C=C[C@]4(C)[C@@]3(F)[C@@H](O)C[C@@]21C`, for which the Potency entry in assay [1] and in assay [2] was “inactive” throughout.
On to `COc1ccc(C(=O)c2ccccc2O)c(O)c1`, for which the Potency result in assay [1] and in assay [2] was “inactive” each time.
Turning to `NCC(=O)CCC(=O)O`, the Potency result in assay [1] is “inactive”. In addition, the activity change, negative = inhibition in assay [2] was -19.8%.
Take `CC(=O)Nc1c(I)cc(I)c(C(=O)O)c1I`: the Potency result in assay [1] and in assay [2] was “inactive” each time.
As for `O=C(O)c1cc(O)c(O)c(O)c1`, the Potency entry in assay [1] and in assay [2] was “inactive” each time.
With `CCc1oc2ccccc2c1C(=O)c1cc(I)c(O)c(I)c1`, the Potency result in assay [1] is “inactive”. In addition, in assay [2], the activity change, negative = inhibition was -21.9%.
Taken in the same sequence, the figures for `CC(C(=O)O)c1cccc(Oc2ccccc2)c1` (stereo not given) were “inactive” and -1.5%.
As for `NNC(=O)c1ccncc1`, the Potency entry in assay [1] and in assay [2] was “inactive” in each case.
Turning to `CCCNC(C)C(=O)Nc1c(C)csc1C(=O)OC` (stereo not given), the Potency result in assay [1] and in assay [2] was “inactive” each time.
For `Nc1ncn([C@H]2C[C@H](O)[C@@H](CO)O2)c(=O)n1`, the Potency entry in assay [1] was “inactive”. Moreover, in assay [2], the activity change, negative = inhibition is -12.8%.
Taken in the same sequence, the figures for `COCCCOc1ccnc(CS(=O)c2nc3ccccc3[nH]2)c1C` (stereo not given) were “inactive” and 1.47%.
In the case of `CCN(CC)CCNC(=O)c1ccc(N)cc1`, the Potency entry in assay [1] and in assay [2] was “inactive” in each case.
On to `C[C@](N)(Cc1ccc(O)cc1)C(=O)O`, for which the outcome in assay [1] and in assay [2] was “inactive [at 5.25 µM]” in each case.
Turning to `CN(C)CCOC(=O)C(c1ccccc1)C1(O)CCCC1` (stereo not given), in assay [1], the Potency result is “inactive”. For the same compound, the activity change, negative = inhibition in assay [2] stood at 1%.
`CC(C(=O)O)c1ccc(C(=O)c2ccccc2)s1` (stereo not given): the Potency entry in assay [1] and in assay [2] was “inactive” each time.
For the compound `CC(C)(C)NCC(O)COc1ccccc1OCC1CCCO1` (stereo not given), the Potency result in assay [1] was “inactive”. The activity change, negative = inhibition in assay [2] was determined as 4.08%.
In the same order, the values of `O=C(O)c1cc(N=Nc2ccc(O)c(C(=O)O)c2)ccc1O` are “inactive” and -12.7%.
As for `CC(C)COC(=O)c1ccc(N)cc1`, the Potency entry in assay [1] and in assay [2] was “inactive” each time.
`O=C(COCCOCCOCC(=O)Nc1c(I)cc(I)c(C(=O)O)c1I)Nc1c(I)cc(I)c(C(=O)O)c1I`: the Potency result in assay [1] and in assay [2] was “inactive” in each case.
As for `O=c1c(-c2ccc(O)cc2)coc2cc(O)cc(O)c12`, the Potency entry in assay [1] is “inactive”. The activity change, negative = inhibition in assay [2] is -23.9% [at 114 µM].
Taken in the same sequence, the figures for `NS(=O)(=O)c1cc(-c2nn[nH]n2)c(NCc2cccs2)cc1Cl` were “inactive” and -3.88%.
For `C=CCN1CCc2nc(N)sc2CC1`, the Potency result in assay [1] and in assay [2] was “inactive” in each case.
Regarding `C[C@H](CS)C(=O)N1CCC[C@H]1C(=O)O`, the Potency entry in assay [1] and in assay [2] was “inactive” in each case.
Regarding `COc1ccc(C(=O)c2ccccc2)c(O)c1`, the Potency entry in assay [1] and in assay [2] was “inactive” each time.
Consider `CN1CCN(CC(=O)N2c3ccccc3C(=O)Nc3cccnc32)CC1`, for which the outcome in assay [1] and in assay [2] was “inactive [at 5.25 µM]” in each case.
